Screening results deposited in PubChem by National Center for Advancing Translational Sciences (NCATS).
Most compounds without a hit are left out; they make up all but 7.7% or so of the library.
Giardia FBPA inh-1: blocks Giardia fructose-bisphosphate aldolase activity; purified Giardia FBPA; Potency, µM (doses to about 59.6 µM), inactives show at the top dose activity, negative = inhibition, usual class: inhibitors; 0.71% of 290,000 active; note: potency is the fitted concentration of half-maximal effect; nearly all actives have a fitted effect of over 55% in size
Target sequence (A8B2U2 whole entry, looked up): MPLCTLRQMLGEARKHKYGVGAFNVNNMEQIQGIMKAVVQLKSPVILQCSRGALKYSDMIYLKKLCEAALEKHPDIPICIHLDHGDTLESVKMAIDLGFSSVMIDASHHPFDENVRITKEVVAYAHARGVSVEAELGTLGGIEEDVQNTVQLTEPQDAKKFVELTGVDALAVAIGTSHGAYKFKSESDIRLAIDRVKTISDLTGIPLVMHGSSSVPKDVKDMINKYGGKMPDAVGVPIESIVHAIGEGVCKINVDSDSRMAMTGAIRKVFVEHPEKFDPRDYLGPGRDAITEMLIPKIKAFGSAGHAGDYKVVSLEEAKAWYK
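40 nM FBPA preincubated 10 min at RT with compound (up to 57.5 uM final), then substrate plus GAPDH/TPI/NAD/arsenate coupling and diaphorase/resazurin added. Fluorescence read after 20 min at RT, 525/598 nm.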
HCMV antiviral: human cytomegalovirus inhibition. HFF cells, HCMV-luciferase reporter, 72 h; stronger effect = lower value. activity change, negative = inhibition, % at 57.5 µM. 4.5% of 410,000 active. AID 1259415; in the data active = activity change below about -60%; inconclusive = no clear call, values can overlap the other calls; inactive = above about -39%
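HFF cells seeded 16 h at 37C, treated with compounds, infected with luciferase-reporter HCMV at MOI 1 PFU/cell; luciferase read at 72 h post infection, normalized to buffer-only and Salinomycin controls.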
Tb PYK inh: blocks Trypanosoma brucei pyruvate kinase. TbPYK enzyme, Kinase-Glo Plus ATP luminescence, 45 min. Potency, µM (titrated, usually from 76.8 µM), inactives show at the highest dose activity, negative = inhibition, usual class: inhibitors. 0.12% of 410,000 active; note: potency is the fitted concentration of half-maximal effect; nearly all actives have a fitted effect of over 50% in size
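T. brucei PYK with substrate was exposed to pin-transferred compounds across a concentration series, then started with 130 uM ADP (final). After 45 min at room temperature, Kinase-Glo Plus luminescence was read, normalized and curve-fitted.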
RE007 growth inh: less growth of the S. pombe RE007 Vpr strain | AID 651644 | S. pombe RE007 Vpr strain, BacTiter-Glo ATP luminescence, 24 h | 0.21% of 360,000 active | Potency, µM (doses to about 92.2 µM), without a hit: top-dose activity change, negative = less growth, actives largely listed as inhibitors; active = well fitted falling curve with a large enough effect; inconclusive = small, poorly fitted or top-dose-only effect; inactive = no such curve, though single readings can be large or run the other way; note: potency is the fitted concentration of half-maximal effect; nearly all actives have a fitted effect of over 50% in size
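Fission yeast strain RE007, carrying one chromosomally integrated HIV-1 vpr copy, was seeded at OD 0.01 in PMG+AL medium with 23 nL pinned compound. After 24 h at 30 °C and 99% humidity, viability was read by BacTiter-Glo luminescence.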
Sm TGR inh: inhibitors of Schistosoma mansoni thioredoxin glutathione reductase; Q962Y6; purified TGR, DTNB reduction, TNB absorbance 405 nm; Potency, µM (highest dose often 114 µM), for inactives: at the highest dose activity change, negative = inhibition, most hits filed as inhibitors; 3% of 360,000 active; note: potency is the fitted concentration of half-maximal effect; nearly all actives have a fitted effect of over 60% in size
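Kinetic colorimetric format: TGR-catalysed, NADPH-driven DTNB reduction monitored via TNB absorbance. Enzyme dispensed at 20 nM; compound exposure 15 min at room temperature before reaction start.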
FMDV antiviral: foot and mouth disease virus antiviral activity; FMDV antiviral cell-based qHTS; 1.2% of 410,000 active; Potency, µM (titrated, usually from 57.9 µM), inactives show top-dose activity change, negative = inhibition, hits mostly inhibitors; calls by dose curve; tested in HEK293T cells; note: read-out not given here; potency is the fitted concentration of half-maximal effect; nearly all actives have a fitted effect of over 45% in size
Giardia growth: blocks growth of Giardia lamblia trophozoites | Potency, µM (titrated, usually from 57.5 µM), without a hit: at the highest dose activity change, negative = inhibition, actives largely listed as inhibitors | 5% of 1,500 active | Giardia lamblia trophozoite growth inhibition | shares compounds with Giardia FBPA inh-1;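 note: potency is the fitted concentration of half-maximal effect; trophozoites exposed to compound for 48 h at 37 °C; nearly all actives have a fitted effect of over 70% in size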
Mammal cell tox: counter-screen for Giardia aldolase inhibitors: mammalian cell toxicity; shares compounds with Giardia FBPA inh-1; mammalian cell viability counter-screen, qHTS; Potency, µM (top dose mostly 57.5 µM), inactives show top-dose viability change, negative = toxicity, most hits filed as inhibitors; 4% of 1,500 active;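 note: Chinese hamster ovary cells used as mammalian cytotoxicity surrogate; viability measured as cellular ATP by luminescence; potency is the fitted concentration of half-maximal effect; compound exposure lasted 48 h before reading; nearly all actives have a fitted effect of over 60% in size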
Giardia FBPA inh-2: confirmation of Giardia fructose-bisphosphate aldolase inhibitors. AID 2787. 5% of 1,500 active. Potency, µM (series often up to 57.5 µM), inactives show at the highest dose activity change, negative = inhibition, hits mostly inhibitors. purified Giardia aldolase enzyme activity, qHTS. shares compounds with Giardia FBPA inh-1; note: potency is the fitted concentration of half-maximal effect; nearly all actives have a fitted effect of over 45% in size
Rabbit FBPA inh: rabbit FBP aldolase inhibition by Giardia aldolase hits; Rabbit muscle FBPA enzyme inhibition, selectivity counter-screen; 4% of 1,500 active; Potency, µM (titrated, usually from 57.5 µM), for the others: top-dose activity, negative = inhibition, hits mostly inhibitors; shares compounds with Giardia FBPA inh-1; AID 2794; note: potency is the fitted concentration of half-maximal effect; nearly all actives have a fitted effect of over 60% in size
Target sequence (P00883 whole entry, looked up): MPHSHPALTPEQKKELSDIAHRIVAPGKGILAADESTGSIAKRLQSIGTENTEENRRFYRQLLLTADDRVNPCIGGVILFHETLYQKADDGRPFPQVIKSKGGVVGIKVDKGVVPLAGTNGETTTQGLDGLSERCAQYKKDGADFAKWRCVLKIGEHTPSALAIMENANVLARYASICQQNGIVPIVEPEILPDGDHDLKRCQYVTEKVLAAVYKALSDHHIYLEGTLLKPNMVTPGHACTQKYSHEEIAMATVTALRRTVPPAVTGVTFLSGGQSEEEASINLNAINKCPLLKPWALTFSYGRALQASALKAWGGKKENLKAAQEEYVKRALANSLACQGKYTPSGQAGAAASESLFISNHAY
GAPDH counter: GAPDH inhibition flagged for Giardia aldolase hits; shares compounds with Giardia FBPA inh-1; GAPDH coupling enzyme counterscreen, biochemical, qHTS; Potency, µM (top dose mostly 57.5 µM), for the others: at the highest dose activity change, negative = inhibition, hits mostly inhibitors; 6% of 1,500 active; AID 2795; note: potency is the fitted concentration of half-maximal effect; nearly all actives have a fitted effect of over 55% in size
Active calls of the source: *; u = inconclusive; x = no result given; [ ] = another dose, or the depositor's remark. Unless noted, calls come from the whole dose curve; as a rule, active = well fitted curve in the direction sought with a large enough effect; inconclusive = small, poorly fitted or top-dose-only effect, or another doubt; inactive = no such curve, though single readings can be large; an effect the other way counts as inactive or inconclusive. % is set by controls: 0 for no effect and ±100 for the full control effect.

SMILES	Giardia FBPA inh-1	HCMV antiviral	Tb PYK inh	RE007 growth inh	Sm TGR inh	FMDV antiviral	Giardia growth	Mammal cell tox	Giardia FBPA inh-2	Rabbit FBPA inh	GAPDH counter
CC(C)(C)S(=O)N1CCC[C@@H]1c1noc2cc3ccccc3cc12 (stereo not given in full)	x	-8	x	x	x	x	x	x	x	x	x
O=C(N/N=C/c1ccccn1)C(=O)N1CCCCCC1	18µM*	181	0%	-7%	16%	19%	20%	0%	7%	1%	4%
CCc1ccc(N(C(=O)c2snc(C(N)=O)c2N)C(C(=O)NC2CCCC2)c2ccco2)cc1 (stereo not given)	5%	u	3%	8%	0%	5%	x	x	x	x	x
CC(C)c1nnc(NC(=O)CCS(=O)(=O)Cc2ccccc2)s1	-3%	8	3%	-1%	-5%	-11%	x	x	x	x	x
O=C(C=Cc1ccccc1Cl)c1ccccc1	x	-24	-5%	-13%	x	15%	x	x	x	x	x
Cc1c(N=Nc2c(O)n(-c3ccc(Br)cc3)c(=O)[nH]c2=O)c(=O)n(-c2ccccc2)n1C	16µM*	-11	-3%	2%	10µM*	-15%	u	10%	9%	0%	-6%
CC(=O)N1CC=CC1(CC(C)C)C(=O)NCc1ccccn1 (stereo not given)	0%	x	x	x	x	x	x	x	x	x	x
CCC1(C2CCN(C(=O)c3ccccc3Cl)CC2)NC(=O)N(CCc2scnc2C)C1=O (stereo not given)	x	x	x	x	x	9%	x	x	x	x	x
CCN(CC)c1ccc2cc(-c3nnc(-c4ccccc4)o3)c(=O)oc2c1	-2%	81	-20%	4%	u	3%	x	x	x	x	x
O=C(NC1CCCCC1)c1ccc2c(c1)N(Cc1cccc(Cl)c1)C(=O)c1ccccc1S2=O (stereo not given)	x	u	4%	x	19%	-9%	x	x	x	x	x
COc1cc(Cl)c(C)cc1NC(=O)CSCc1nc(-c2ccc(OC)c(OC)c2)no1	x	34	-2%	x	-3%	-7%	x	x	x	x	x
COc1ccc(Cc2c(O)[nH]c(=S)[nH]c2=O)cc1	25µM*	77	u	14%	2%	-15%	-13%[10.4 µM]	15%	-6%	11%	11%
Nc1ccc2nc(Cc3ccccc3)[nH]c2c1	16µM*	4	-6%	-10%	0%	12%	-6%[10.4 µM]	-8%	-16%	-9%	-3%
COc1ccccc1CCc1nc2ccccc2n1C1CCN(C(=O)c2cc(C)nn2C)CC1	x	x	x	x	x	-7%	x	x	x	x	x
COCc1nnc(NC(=O)c2ccc(S(=O)(=O)N3CCOCC3)cc2)o1	22µM*	21	6%	-5%	3%	-11%	u	-3%	4%	18%	5%
Cc1cc(C)cc(NC(=O)Cn2cc3c(n2)CCCCC3)c1	15%	x	x	x	1%	x	x	x	x	x	x
COc1ccc(-c2nc3cc(C)ccc3cc2CN(C(=O)c2csc(C)n2)C2CC2)cc1OC	x	x	x	x	x	-8%	x	x	x	x	x
CCOC(=O)/C=C/[C@@H](CCCCOCc1ccccc1)NC(=O)C(F)(F)F	x	-7	x	x	x	x	x	x	x	x	x
Cc1cc(C)cc(N2C(=O)CC(Sc3ncn[nH]3)C2=O)c1 (stereo not given)	20µM*	-3	-15%	-8%	0.5µM*	-1%	22%	-4%	4%	4%	11%
COc1cc(F)ccc1CN1CCC(C(=O)Nc2ccc(Oc3ccccc3)nc2)CC1	x	0	-1%	-4%	-1%	u	x	x	x	x	x
Cc1nc(NC(=O)CN2CCCCC2)sc1C(=O)N(C)C	3.2µM*	-10	1%	3%	10%	-13%	-7%[38.3 µM]	4%	-9%	8%	-5%
O=S(=O)(/N=C(/NC(=S)Nc1ccccc1)c1ccccc1)c1ccc(Cl)cc1	18µM*	21	0%	-23%	u	54%	u	10%	4%	12%	18%
CC1(C)CC(NC(=S)Nc2ccc(S(N)(=O)=O)cc2)CC(C)(C)N1	8.9µM*	u	-4%	35%	-12%	5%	18%[38.3 µM]	-2%	-7%	-4%	-3%
COc1cc(C(c2c(C)[nH][nH]c2=O)c2c(C)[nH][nH]c2=O)cc([N+](=O)[O-])c1O	16µM*	-5	-1%	8%	-20%	-25%	-29%	-12%	5.6µM*	u	-16%
Cc1cc(NC(=O)CC#N)n(-c2nc3ccccc3[nH]2)n1	16µM*	224	2%	9%	14%	-12%	-8%	-16%	0%	3%	7%
SMILES	Giardia FBPA inh-1	HCMV antiviral	Tb PYK inh	RE007 growth inh	Sm TGR inh	FMDV antiviral	Giardia growth	Mammal cell tox	Giardia FBPA inh-2	Rabbit FBPA inh	GAPDH counter
CS(=O)(=O)c1ccc2nc(NC(=O)CN3CCOCC3)sc2c1	4.5µM*	10	0%	9%	0%	6%	u	-4%	2%	6%	3%
COc1ccc(N2C(=O)CC(NNc3ncc(Cl)cc3Cl)C2=O)cc1 (stereo not given)	16µM*	-25	4%	-17%	-10%	-1%	-1%[10.4 µM]	-13%	12%	5%	8%
O=c1c(O)cccc2cc(O)c(O)c(O)c12	14µM*	-27	-28%	u	8.9µM*	12%	-16%[38.3 µM]	-18%	10µM*	16µM*	37µM*
COCc1nnc(NC(=O)c2ccc(S(=O)(=O)N3CCCc4ccccc43)cc2)o1	18µM*	-78*	0%	16%	-14%	-24%	1%[10.4 µM]	-12%	-2%	11%	0%
O/N=C/c1ccc2cccc(OCc3ccccc3)c2n1	-5%	-31	2%	-2%	0%	-23%	x	x	x	x	x
CCCOc1ccc(N2C(=O)CC(N3CCOCC3)C2=O)cc1 (stereo not given)	9%	-27	-3%	u	-18%	x	x	x	x	x	x
CCC(=O)NC1=C(Cl)C(=O)C(NC(=O)CC)=C(Cl)C1=O	1.8µM*	-94*	2.5µM*	x	0.22µM*	u	14%[38.3 µM]	u	2.9µM*	5.2µM*	3.7µM*
CCNC(=O)c1c(NC(=O)Cc2coc3cc(C)ccc23)sc2c1CCCC2	x	5	-5%	x	3%	21%	x	x	x	x	x
